# Test results published in ChEMBL document CHEMBL2218924, “A broad activity screen in support of a chemogenomic map for kinase signalling research and drug discovery” (Biochem J, 2013).
# Tests used:
# [1] = biological target: T1, Ephrin type-A receptor 3 (Homo sapiens) (UniProt P29320); settings: at 10 µM
# T1 sequence (whole entry): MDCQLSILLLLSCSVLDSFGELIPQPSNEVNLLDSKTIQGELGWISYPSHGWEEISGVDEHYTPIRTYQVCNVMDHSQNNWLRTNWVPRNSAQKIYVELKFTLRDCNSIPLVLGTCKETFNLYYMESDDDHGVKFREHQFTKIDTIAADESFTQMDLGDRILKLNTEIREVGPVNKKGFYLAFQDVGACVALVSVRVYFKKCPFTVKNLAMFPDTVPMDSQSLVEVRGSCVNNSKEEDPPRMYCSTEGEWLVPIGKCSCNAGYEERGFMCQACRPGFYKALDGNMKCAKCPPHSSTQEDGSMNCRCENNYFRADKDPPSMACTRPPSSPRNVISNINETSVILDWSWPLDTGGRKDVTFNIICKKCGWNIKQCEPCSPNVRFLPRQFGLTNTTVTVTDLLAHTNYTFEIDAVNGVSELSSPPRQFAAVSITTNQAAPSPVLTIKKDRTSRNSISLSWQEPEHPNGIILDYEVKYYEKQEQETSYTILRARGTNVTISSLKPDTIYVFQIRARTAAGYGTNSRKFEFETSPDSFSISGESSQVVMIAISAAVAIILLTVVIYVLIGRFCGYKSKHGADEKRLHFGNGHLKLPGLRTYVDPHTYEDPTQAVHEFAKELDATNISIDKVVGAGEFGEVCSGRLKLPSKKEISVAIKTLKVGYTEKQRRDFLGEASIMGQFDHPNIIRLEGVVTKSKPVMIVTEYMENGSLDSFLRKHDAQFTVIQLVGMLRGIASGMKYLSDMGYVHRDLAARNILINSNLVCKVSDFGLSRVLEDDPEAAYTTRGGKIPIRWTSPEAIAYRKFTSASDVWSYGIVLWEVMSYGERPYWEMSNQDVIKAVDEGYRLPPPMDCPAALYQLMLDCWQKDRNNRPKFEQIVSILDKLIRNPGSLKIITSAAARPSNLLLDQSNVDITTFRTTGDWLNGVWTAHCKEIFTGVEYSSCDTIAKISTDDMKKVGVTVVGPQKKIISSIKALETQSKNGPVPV
# [2] = biological target: Ephrin type-A receptor 5 (Homo sapiens) (UniProt P54756); settings: at 1 µM
# [3] = biological target: Ephrin type-A receptor 5 (Homo sapiens) (UniProt P54756); settings: at 10 µM
# [4] = biological target: Ephrin type-A receptor 7 (Homo sapiens) (UniProt Q15375); settings: at 1 µM
# [5] = biological target: Ephrin type-A receptor 7 (Homo sapiens) (UniProt Q15375); settings: at 10 µM
# [6] = biological target: T2, Ephrin type-A receptor 8 (Homo sapiens) (UniProt P29322); settings: at 1 µM
# T2 sequence (whole entry): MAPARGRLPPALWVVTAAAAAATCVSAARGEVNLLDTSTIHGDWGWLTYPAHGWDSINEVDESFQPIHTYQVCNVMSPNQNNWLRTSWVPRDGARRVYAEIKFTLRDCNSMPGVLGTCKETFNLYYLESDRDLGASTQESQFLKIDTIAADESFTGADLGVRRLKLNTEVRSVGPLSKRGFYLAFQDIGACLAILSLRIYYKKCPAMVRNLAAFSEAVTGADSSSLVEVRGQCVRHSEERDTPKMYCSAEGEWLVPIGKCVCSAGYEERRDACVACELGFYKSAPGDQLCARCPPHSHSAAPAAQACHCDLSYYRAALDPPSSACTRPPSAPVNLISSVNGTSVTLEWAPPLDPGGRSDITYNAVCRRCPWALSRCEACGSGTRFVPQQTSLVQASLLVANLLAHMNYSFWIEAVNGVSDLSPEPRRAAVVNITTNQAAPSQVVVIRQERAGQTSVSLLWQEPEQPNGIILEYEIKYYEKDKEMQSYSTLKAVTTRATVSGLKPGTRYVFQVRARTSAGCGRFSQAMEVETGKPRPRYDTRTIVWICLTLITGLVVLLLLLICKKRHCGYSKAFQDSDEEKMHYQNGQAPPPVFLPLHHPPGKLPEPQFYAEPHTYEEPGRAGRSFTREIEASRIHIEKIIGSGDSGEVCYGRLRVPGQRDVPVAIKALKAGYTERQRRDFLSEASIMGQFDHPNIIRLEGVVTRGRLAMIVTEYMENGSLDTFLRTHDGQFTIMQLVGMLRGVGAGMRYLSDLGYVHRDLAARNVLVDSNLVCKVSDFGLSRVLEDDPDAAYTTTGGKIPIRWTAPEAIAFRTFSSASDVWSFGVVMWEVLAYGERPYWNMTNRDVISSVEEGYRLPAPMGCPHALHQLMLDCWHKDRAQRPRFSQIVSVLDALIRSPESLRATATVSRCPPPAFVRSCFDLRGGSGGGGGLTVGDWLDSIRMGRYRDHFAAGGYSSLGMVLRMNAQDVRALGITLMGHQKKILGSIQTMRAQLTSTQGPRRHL
# [7] = biological target: T2, Ephrin type-A receptor 8 (Homo sapiens); settings: at 10 µM
# [8] = biological target: T3, Ephrin type-B receptor 1 (Homo sapiens) (UniProt P54762); settings: at 1 µM
# T3 sequence (whole entry): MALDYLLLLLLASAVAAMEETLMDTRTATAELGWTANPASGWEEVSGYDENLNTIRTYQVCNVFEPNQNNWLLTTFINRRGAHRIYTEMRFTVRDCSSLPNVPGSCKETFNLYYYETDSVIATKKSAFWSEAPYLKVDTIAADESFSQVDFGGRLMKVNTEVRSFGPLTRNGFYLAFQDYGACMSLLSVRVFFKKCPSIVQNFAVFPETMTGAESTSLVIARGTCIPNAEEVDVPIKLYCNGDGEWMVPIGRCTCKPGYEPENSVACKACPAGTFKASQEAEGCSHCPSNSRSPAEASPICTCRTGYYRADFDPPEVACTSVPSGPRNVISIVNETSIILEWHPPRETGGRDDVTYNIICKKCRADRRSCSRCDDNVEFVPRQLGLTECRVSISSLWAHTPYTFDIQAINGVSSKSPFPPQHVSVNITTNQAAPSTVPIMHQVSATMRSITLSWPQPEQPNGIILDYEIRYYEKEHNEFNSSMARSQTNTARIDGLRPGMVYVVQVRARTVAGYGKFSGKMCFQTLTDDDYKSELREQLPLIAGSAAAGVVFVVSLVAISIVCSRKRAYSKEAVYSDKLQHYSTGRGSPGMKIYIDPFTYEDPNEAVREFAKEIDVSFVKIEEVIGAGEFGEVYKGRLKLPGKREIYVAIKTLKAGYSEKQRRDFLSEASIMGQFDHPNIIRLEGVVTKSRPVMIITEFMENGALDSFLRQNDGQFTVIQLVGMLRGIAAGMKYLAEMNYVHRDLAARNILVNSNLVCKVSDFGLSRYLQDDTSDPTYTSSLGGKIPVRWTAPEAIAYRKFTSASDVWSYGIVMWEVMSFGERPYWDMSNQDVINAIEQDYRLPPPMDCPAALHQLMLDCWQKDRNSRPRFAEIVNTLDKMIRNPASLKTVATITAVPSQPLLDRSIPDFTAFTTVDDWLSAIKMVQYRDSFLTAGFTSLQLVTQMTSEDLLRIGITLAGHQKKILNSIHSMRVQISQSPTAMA
# [9] = biological target: T3, Ephrin type-B receptor 1 (Homo sapiens); settings: at 10 µM
# [10] = biological target: T4, Ephrin type-B receptor 2 (Homo sapiens) (UniProt P29323); settings: at 1 µM
# T4 sequence (whole entry): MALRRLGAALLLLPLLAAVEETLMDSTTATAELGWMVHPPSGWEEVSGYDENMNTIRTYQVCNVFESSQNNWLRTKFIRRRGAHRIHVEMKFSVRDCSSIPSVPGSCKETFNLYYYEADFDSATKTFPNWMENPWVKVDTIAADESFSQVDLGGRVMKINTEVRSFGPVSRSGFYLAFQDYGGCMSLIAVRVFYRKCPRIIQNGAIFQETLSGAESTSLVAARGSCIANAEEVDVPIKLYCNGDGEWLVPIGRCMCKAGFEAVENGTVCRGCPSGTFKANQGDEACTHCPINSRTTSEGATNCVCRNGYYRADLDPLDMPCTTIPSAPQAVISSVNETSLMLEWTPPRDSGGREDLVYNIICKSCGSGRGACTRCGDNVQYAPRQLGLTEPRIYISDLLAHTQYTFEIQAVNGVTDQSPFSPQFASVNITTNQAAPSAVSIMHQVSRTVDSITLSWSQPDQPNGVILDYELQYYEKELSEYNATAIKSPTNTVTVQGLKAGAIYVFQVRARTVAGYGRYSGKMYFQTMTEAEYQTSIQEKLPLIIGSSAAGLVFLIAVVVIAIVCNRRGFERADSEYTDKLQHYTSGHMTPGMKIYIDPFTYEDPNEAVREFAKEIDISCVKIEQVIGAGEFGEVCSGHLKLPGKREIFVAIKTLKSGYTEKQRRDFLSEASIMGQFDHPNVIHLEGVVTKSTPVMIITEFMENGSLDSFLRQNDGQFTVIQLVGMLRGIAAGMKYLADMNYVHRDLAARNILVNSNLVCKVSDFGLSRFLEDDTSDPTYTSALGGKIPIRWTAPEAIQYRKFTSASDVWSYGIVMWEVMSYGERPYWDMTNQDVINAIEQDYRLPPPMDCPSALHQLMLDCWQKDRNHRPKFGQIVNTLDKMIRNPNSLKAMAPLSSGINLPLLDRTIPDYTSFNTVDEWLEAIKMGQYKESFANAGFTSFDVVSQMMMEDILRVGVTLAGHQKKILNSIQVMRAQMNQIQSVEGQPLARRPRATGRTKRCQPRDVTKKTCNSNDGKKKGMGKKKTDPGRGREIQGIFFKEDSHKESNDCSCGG
# [11] = biological target: T4, Ephrin type-B receptor 2 (Homo sapiens); settings: at 10 µM
# [12] = biological target: T5, Ephrin type-B receptor 4 (Homo sapiens) (UniProt P54760); settings: at 1 µM
# T5 sequence (whole entry): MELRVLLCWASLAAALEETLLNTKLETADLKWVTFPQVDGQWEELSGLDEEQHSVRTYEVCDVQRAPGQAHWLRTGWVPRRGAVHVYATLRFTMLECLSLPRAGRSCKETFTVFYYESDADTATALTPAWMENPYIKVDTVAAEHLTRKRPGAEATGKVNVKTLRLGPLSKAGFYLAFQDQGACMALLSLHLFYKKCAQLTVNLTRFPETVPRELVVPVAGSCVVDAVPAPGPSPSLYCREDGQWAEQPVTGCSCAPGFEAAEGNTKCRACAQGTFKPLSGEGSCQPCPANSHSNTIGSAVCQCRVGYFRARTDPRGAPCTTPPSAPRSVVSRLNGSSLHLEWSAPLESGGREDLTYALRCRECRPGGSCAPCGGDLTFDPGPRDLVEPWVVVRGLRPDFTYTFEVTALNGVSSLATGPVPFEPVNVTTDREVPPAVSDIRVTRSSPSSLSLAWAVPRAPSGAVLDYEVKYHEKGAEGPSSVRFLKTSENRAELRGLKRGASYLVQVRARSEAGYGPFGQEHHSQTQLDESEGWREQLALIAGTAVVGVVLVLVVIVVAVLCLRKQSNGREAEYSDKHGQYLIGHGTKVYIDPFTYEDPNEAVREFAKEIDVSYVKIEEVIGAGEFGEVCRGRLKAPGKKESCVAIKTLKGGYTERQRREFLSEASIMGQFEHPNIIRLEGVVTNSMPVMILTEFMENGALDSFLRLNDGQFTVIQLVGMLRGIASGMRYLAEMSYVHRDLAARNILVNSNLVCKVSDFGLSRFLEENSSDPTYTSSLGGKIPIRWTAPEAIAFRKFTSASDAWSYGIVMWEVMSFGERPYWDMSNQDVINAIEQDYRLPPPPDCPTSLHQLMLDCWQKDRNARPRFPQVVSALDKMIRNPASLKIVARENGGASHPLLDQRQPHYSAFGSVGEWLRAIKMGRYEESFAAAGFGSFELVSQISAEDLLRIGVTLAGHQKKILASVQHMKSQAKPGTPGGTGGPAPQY
# [13] = biological target: T5, Ephrin type-B receptor 4 (Homo sapiens); settings: at 10 µM
# [14] = biological target: Focal adhesion kinase 1 (Homo sapiens) (UniProt Q05397); settings: at 1 µM
# [15] = biological target: T6, Ephrin type-B receptor 3 (Homo sapiens) (UniProt P54753); settings: at 1 µM
# T6 sequence (whole entry): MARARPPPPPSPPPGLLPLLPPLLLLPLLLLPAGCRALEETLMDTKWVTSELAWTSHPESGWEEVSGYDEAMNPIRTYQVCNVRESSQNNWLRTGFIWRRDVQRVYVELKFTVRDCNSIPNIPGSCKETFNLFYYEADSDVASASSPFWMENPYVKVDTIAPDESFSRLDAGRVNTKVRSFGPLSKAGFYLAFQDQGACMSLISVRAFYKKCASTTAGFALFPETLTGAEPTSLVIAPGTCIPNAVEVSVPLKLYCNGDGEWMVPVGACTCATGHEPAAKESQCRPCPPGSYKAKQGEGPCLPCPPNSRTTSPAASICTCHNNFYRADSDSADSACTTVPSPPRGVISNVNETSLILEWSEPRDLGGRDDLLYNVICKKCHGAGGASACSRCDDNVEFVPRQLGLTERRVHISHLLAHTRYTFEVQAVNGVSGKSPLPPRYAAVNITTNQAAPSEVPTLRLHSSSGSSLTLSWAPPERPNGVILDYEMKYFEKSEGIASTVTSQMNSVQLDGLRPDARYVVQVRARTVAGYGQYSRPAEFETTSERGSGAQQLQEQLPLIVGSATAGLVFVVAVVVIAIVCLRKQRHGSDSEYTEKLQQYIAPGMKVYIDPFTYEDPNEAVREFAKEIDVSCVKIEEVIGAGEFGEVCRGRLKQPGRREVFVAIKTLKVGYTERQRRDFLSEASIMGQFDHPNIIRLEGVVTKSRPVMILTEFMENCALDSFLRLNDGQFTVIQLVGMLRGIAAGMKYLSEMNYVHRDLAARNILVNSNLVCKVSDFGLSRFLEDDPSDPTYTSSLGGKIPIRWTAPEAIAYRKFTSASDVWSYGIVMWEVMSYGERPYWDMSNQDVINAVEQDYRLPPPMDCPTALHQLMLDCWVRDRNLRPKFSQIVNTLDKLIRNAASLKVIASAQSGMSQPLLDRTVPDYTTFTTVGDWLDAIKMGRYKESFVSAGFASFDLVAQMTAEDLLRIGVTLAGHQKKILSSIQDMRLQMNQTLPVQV
# Ephrin type-A receptor 5 (Homo sapiens), sequence (P54756 whole entry): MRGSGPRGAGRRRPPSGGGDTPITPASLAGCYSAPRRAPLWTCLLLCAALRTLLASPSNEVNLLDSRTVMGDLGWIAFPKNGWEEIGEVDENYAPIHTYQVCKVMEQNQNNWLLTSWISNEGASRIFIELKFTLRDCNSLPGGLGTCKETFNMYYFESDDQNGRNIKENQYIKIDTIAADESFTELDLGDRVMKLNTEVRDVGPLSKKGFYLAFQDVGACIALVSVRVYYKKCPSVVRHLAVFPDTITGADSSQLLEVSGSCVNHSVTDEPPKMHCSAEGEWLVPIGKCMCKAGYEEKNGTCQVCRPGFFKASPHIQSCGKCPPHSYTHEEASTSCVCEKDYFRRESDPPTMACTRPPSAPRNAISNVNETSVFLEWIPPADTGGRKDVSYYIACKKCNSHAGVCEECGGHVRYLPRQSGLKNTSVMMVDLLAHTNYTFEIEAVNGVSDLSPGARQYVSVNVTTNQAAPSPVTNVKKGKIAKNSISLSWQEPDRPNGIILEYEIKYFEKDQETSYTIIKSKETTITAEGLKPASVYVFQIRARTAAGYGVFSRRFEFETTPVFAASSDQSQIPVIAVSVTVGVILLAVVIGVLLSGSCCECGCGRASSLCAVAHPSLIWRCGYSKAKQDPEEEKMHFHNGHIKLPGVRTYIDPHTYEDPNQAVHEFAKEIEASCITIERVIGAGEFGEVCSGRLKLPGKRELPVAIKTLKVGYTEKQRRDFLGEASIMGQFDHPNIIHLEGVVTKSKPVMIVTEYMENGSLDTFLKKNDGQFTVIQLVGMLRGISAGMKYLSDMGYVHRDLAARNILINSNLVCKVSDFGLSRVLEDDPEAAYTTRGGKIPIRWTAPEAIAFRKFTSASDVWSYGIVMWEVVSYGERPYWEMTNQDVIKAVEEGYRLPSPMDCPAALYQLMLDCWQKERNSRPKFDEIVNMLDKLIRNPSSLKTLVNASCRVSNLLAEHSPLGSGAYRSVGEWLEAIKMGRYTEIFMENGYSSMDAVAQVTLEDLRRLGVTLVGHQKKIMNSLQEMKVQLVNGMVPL
# Focal adhesion kinase 1 (Homo sapiens), sequence (Q05397 2-1052 limits assumed): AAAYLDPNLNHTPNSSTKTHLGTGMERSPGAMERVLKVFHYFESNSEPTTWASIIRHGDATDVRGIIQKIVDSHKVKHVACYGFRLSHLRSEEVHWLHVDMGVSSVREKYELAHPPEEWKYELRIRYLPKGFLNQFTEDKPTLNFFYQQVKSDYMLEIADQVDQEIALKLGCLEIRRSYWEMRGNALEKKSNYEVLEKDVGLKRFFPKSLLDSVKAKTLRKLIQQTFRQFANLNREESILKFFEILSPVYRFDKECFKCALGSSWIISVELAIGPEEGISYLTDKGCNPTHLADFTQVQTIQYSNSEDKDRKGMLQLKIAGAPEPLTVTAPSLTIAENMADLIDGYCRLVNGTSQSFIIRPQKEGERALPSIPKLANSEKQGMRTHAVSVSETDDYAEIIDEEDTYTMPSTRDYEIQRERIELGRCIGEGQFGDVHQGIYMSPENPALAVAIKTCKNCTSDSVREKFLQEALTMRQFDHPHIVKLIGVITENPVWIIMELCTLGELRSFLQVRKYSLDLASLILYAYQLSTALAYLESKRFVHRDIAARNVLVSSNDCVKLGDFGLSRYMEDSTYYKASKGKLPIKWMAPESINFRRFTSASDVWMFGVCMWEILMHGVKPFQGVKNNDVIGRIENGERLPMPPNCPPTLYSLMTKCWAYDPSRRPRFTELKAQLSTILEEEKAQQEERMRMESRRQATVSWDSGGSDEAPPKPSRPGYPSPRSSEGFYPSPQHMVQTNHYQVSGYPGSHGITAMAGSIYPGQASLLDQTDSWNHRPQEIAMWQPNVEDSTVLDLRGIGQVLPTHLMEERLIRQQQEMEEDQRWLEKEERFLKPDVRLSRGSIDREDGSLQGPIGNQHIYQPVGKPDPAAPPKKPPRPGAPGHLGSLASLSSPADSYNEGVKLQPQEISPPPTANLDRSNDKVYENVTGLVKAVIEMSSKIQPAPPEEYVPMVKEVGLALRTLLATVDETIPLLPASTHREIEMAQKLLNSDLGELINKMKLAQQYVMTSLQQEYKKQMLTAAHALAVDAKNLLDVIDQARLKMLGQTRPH
# Ephrin type-A receptor 7 (Homo sapiens), sequence (Q15375 28-998 limits assumed): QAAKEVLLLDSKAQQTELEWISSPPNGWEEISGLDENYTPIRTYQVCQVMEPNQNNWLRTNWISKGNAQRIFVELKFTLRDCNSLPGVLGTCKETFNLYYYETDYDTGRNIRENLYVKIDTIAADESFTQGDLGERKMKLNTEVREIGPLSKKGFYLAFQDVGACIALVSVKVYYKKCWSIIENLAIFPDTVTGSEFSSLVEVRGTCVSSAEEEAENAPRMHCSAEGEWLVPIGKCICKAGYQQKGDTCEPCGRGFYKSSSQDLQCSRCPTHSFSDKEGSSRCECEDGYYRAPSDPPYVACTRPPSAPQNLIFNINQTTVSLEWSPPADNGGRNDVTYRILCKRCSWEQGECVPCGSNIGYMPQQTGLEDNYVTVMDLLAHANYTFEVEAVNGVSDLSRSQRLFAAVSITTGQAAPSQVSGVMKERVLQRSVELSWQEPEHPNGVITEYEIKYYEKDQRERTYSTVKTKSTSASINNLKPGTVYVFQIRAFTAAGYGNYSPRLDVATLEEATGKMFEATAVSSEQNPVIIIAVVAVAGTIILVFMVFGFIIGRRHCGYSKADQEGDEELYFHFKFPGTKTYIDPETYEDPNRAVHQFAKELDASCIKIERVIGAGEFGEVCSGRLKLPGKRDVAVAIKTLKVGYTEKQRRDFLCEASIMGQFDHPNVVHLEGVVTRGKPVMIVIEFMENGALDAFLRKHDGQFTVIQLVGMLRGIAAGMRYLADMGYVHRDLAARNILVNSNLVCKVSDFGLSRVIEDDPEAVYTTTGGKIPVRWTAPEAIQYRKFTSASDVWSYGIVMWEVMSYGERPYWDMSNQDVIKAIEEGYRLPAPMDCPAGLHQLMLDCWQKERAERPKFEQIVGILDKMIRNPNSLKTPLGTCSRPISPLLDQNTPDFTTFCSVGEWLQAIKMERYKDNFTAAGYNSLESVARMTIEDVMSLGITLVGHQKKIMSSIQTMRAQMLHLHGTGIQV
compound,measurement,setting,value
CCCCc1c(-c2ccc(O)cc2)[nH]c2nccnc12,residual activity,[1],30%
same,residual activity,[2],95%
same,residual activity,[3],66%
same,residual activity,[4],83%
same,residual activity,[5],39%
same,residual activity,[6],90%
same,residual activity,[7],58%
same,residual activity,[8],64%
same,residual activity,[9],22%
same,residual activity,[10],96%
same,residual activity,[11],82%
same,residual activity,[12],74%
same,residual activity,[13],16%
same,residual activity,[14],76%
CCOc1nc(NC(=O)Cc2cc(OC)ccc2OC)cc(N)c1C#N,residual activity,[3],74%
CN([C@@H](Cc1ccc(OS(=O)(=O)c2cccc3cnccc23)cc1)C(=O)N1CCN(c2ccccc2)CC1)S(=O)(=O)c1cccc2cnccc12,residual activity,[11],131%
same,residual activity,[15],116% (inactive)
same,residual activity,[14],119%
